AddAB inh = less growth of phage-infected E. coli with AddAB; 0.29% of 330,000 active; E. coli expressing H. pylori AddAB, absorbance growth; inhibition, % at 11.9 µM; in the data active = inhibition above about 12%;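 note: 0% = vehicle wells of infected cells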
E coli growth-1 = counter-screen for AddAB inhibitors: E. coli growth inhibition | 0.27% of 330,000 active | inhibition, % at 11.9 µM | E. coli V3065 growth, OD600 absorbance, 18 h;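 active = inhibition above the campaign's mean inhibition across all tested compounds plus 3 SD, cut at about 9.9% in these data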;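 note: uninfected addAB+ strain grown without phage in ampicillin broth; 0% = DMSO wells and 100% = ciprofloxacin 0.95 µg/ml wells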
E coli growth-2 = blocks Escherichia coli growth; AID 1053175; 0.21% of 330,000 active; OD600 absorbance (no concentration beside the values); OD600, 23 h; stronger effect = lower value;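 active = OD600 absorbance below the run mean of sample wells minus 3.6 SD, in any replicate, cut at about 0.56 in these data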
phage Ecoli inh = E. coli growth loss with phage present. 0.26% of 360,000 active. growth absorbance. inhibition, % at 11.9 µM. AID 651602; in the data active = inhibition above about 11%
Tat transport = blocks Tat-dependent protein export in E. coli. 0.036% of 340,000 active. AID 488895. inhibition, % at 10 µM. E. coli MC4100 TorA-mCherry Tat export, fluorescence;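 active = mean replicate inhibition at least 50% and at least half of replicates individually reaching 50%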;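 note: exported cargo escapes ClpAP degradation while cytoplasmic cargo is degraded and loses fluorescence; 0% = median of neutral control wells and 100% = median of NaSCN control wells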
AddAB confirm = confirmation screen: growth loss of phage-infected E. coli expressing H. pylori AddAB. E. coli V3065 expressing H. pylori AddAB, T4 phage, OD; T4 phage with gene 2 nonsense mutations. AID 488942. inhibition, % at 11.9 µM. 64% of 880 active. shares compounds with AddAB inh;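 active = mean inhibition above a set limit taken from the earlier primary screen, cut at about 13% in these data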;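 note: higher means less bacterial growth since AddAB block lets phage replicate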
RecBCD counter = AddAB counter-screen: growth loss of RecBCD+ E. coli infected with mutant T4 phage; shares compounds with AddAB inh; E. coli V66 + mutant T4 phage, OD growth; inhibition, % at 11.9 µM; 73% of 880 active; AID 488955;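 active = mean inhibition above the mean of solvent-only control wells plus 3 SD, cut at about 4% in these data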;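 note: optical density read after an 18 h incubation at 37 °C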
Bact viability = counter-screen: bacterial growth inhibition; AID 488956; 35% of 880 active; bacterial viability, absorbance (AddAB counterscreen); shares compounds with AddAB inh; inhibition, % at 11.9 µM; in the data active = inhibition above about 25%
Active calls of the source: *; · = no result given. An excerpt weighted towards active compounds, which were near 0.51% of everything screened.

SMILES	AddAB inh	E coli growth-1	E coli growth-2	phage Ecoli inh	Tat transport	others
CCOC(=O)[C@]12Cc3cc(C)ccc3C1N(Cc1ccccc1)C(=O)c1ccccc12 (stereo partly specified)	·	·	0.71	·	·
COc1cc2cc(C(=O)N3CC(COS(C)(=O)=O)c4ccc(O)cc43)[nH]c2c(OC)c1OC (stereo unspecified)	·	·	·	·	58*
CN(C)C1C(=O)C(C(N)=O)=C(O)[C@@]2(O)C(=O)C3=C(O)c4c(O)cccc4[C@@](C)(O)C3CC12 (stereo partly specified)	·	·	0.065*	·	·
Oc1c(Cl)c(Cl)c(Cl)c(Cl)c1Cl	13*	11*	0.47	12*	-1	AddAB confirm=10;RecBCD counter=17*;Bact viability=10
CCCNC(=O)N1C2CCC1C(C(=O)OC)=C(c1ccc(S(C)(=O)=O)cc1)C2 (stereo unspecified)	·	·	0.69	·	·
COC(=O)C1=C(c2ccc(OC(F)(F)F)cc2)CC2CCC1N2C(=O)NC1Cc2ccccc2C1 (stereo unspecified)	·	·	0.72	·	·
C[C@@H]1CC[C@H]2[C@@H](C)C(=O)O[C@@H]3O[C@@]4(C)CC[C@@H]1[C@]32OO4	4	-1	0.45*	2	6
O=c1[nH]sc2cc(F)ccc12	·	·	0.49*	-1	-20
c1ccc2c[n+](CCCCCCCCCC[n+]3ccc4ccccc4c3)ccc2c1	·	·	·	8	·
CCCNC1=C(C)C(=O)C2=C(C1=O)C(COC(N)=O)[C@]1(OC)C3NC3CN21 (stereo partly specified)	44*	46*	0.13*	23*	9	AddAB confirm=98*;RecBCD counter=45*;Bact viability=82*
COC(=O)C1=C(c2cccc(C#N)c2)CC2CCC1N2C(=O)NCCO (stereo unspecified)	·	·	0.63	·	·
CCCCCCCCCCCCCCCC[N+](C)(C)C	-1	2	0.069*	1	32
Oc1cc(Cl)c(Cl)c(Cl)c1	·	·	0.068*	3	-13
N#CC1c2ccccc2-n2nncc2CN1Cc1cc(Cl)cc(Cl)c1 (stereo unspecified)	·	·	·	4	56*
COC(=O)C1=C(c2c(C)noc2C)CC2CCC1N2C(=O)NCCOc1ccccc1Cl (stereo unspecified)	·	·	0.73	·	·
O=C(Cc1cccs1)N1CCC2(CC1)OCCO2	8	11*	0.68	1	-3
O=C(c1ccc(N2CCCCC2)c([N+](=O)[O-])c1)N1CCC2(CC1)OCCO2	5	0	0.52*	2	4
COc1cc2c(cc1OC)-c1c(OC)c(OC)cc3c1C(C2)[N+](C)(C)CC3 (stereo unspecified)	·	·	0.71	·	·
COc1cc(CNCCc2ccc3c(c2)OCO3)ccc1O	5	2	0.66	5	-12
c1ccc2c(c1)[nH]c1cnccc12	4	3	0.63	4	8
COC(=O)C1=C(c2ccc(OC(F)(F)F)cc2)CC2CCC1N2C(=O)NCCOc1ccccc1Cl (stereo unspecified)	·	·	0.72	·	·
COC(=O)C1=C(c2cccc(OCc3ccccc3)c2)CC2CCC1N2C(=O)NCCOc1ccccc1Cl (stereo unspecified)	·	·	0.76	·	·
CN1C2CCC1CC(OC1c3ccccc3CCc3ccccc31)C2 (stereo unspecified)	·	·	0.62	·	·
COC(=O)C1C(O)C(C)C(O)C(C)C=CC=C(C)C(=O)Nc2c(C)c(OC(C)=O)c3c(c2O)C(=O)C(C)=C2OCOC(=C23)C(C)=CC(C)(O)C(O)C(C)C1O (stereo unspecified)	·	·	0.12*	·	·
Cc1ccccc1[N+](=O)[O-]	0	-4	0.68	2	6
COc1cc2c3c(c1OC)Oc1ccc(cc1)CC1c4c(cc(OC)c(OC)c4Oc4ccc(cc4)CC3N(C)CC2)CCN1C (stereo unspecified)	·	·	0.69	·	·

Compound activity: PubChem, several laboratories
